High-throughput results (PubChem BioAssay)
Rows were chosen to be rich in hits. Some 10% of all compounds tested hit in one or more screens of this group.
VDR inh: Inhibitors of the vitamin D receptor (VDR): qHTS | VDR-SRC2-3 peptide fluorescence polarization, 2 h | 0.93% of 400,000 active | Potency, µM, for the others: max response, negative = inhibition, actives largely listed as inhibitors; also: potency is read from the fitted curve at half-maximal effect
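VDR–SRC2-3 interaction, FP format. Cmpds 23 nl via pintool, brief spin, 2 h ambient incubation.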
Sfp inh: qHTS Assay for Inhibitors of Bacillus subtilis Sfp phosphopantetheinyl transferase (PPTase); Biochemical Sfp PPTase activity, qHTS; 3.5% of 310,000 active; Potency, µM, for inactives: largest response in the series, negative = inhibition, actives largely listed as inhibitors; 4'-phosphopantetheinyl transferase ffp (Bacillus subtilis), Q9F4F7;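 also: the enzyme is Sfp with the accession as filed and its product quenches rhodamine fluorescence; potency is read from the fitted curve at half-maximal effect; 0% = enzyme reaction without inhibitor and -100% = no enzyme wells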
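Reaction rates are the 30-min fluorescence difference (ex 525, em 598 nm) in wells containing 15 nM Sfp, 5 uM rhodamine-CoA and 12.5 uM BHQ-2-YbbR at pH 7.6 with 10 mM MgCl2.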
Mm-Cpn inhibitor: Inhibitors of TCP-1 ring complex (TRiC) of Methanococcus maripaludis (MmCpn): qHTS | Chaperonin Mm-Cpn (Methanococcus maripaludis) | purified Mm-Cpn ATPase, ADP Transcreener TR-FRET | Potency, µM (doses to about 76.9 µM), inactives show at the top dose activity, negative = inhibition, hits mostly inhibitors | 0.031% of 330,000 active | AID 504842, 2011; also: potency is read from the fitted curve at half-maximal effect; nearly all actives have a fitted effect of over 80% in size
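Measured: ADP formation by purified Mm-CPN. Conditions: 25 nM protein, 10 uM ATP, Tris pH 7.4 with Mg2+, K+ and DTT, 37°C for 30 min. Detection: Transcreener HTRF after 30 min at room temperature.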
PLK1 PBD inh: qHTS for Inhibitors of PLK1-PDB (polo-like kinase 1 - polo-box domain): Primary Screen; Serine/threonine-protein kinase PLK1 (Homo sapiens), P53350; Plk1 PBD binding of FITC phosphopeptide, fluorescence polarization; Potency, µM, without a hit: max response, negative = inhibition, hits mostly inhibitors; 2.8% of 360,000 active; AID 720504, 2013; also: potency is read from the fitted curve at half-maximal effect; series mostly up to about 57 µM; nearly all actives have a fitted effect of over 65% in size
Target sequence (P53350 whole entry, looked up, the tested form may be a part): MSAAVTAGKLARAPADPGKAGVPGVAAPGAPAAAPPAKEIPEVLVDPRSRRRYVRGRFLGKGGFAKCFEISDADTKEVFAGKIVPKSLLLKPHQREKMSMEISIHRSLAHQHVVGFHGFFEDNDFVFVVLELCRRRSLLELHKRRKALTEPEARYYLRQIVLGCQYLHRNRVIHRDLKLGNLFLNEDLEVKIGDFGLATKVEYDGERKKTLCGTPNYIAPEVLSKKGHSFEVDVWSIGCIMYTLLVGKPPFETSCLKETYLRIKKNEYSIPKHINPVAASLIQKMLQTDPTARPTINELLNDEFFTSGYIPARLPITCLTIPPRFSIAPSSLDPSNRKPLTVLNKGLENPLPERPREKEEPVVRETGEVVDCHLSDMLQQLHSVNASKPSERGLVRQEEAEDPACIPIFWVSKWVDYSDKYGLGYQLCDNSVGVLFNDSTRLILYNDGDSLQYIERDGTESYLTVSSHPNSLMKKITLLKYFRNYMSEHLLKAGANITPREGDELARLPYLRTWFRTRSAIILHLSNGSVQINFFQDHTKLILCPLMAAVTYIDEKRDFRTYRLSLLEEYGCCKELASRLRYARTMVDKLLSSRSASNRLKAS
G9a block: qHTS Assay for Inhibitors of Histone Lysine Methyltransferase G9a; Histone-lysine N-methyltransferase EHMT2 (Homo sapiens), Q96KQ7; G9a H3K9 monomethylation, AlphaScreen, 2 h; Potency, µM (doses to about 102 µM), for inactives: at the highest dose activity, negative = inhibition, hits mostly inhibitors; 8.8% of 350,000 active; AID 504332, 2011; also: potency is read from the fitted curve at half-maximal effect; nearly all actives have a fitted effect of over 75% in size
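AlphaScreen detection with an anti-monomethyl H3K9 antibody quantified product after a 2 h room-temperature reaction containing 500 nM biotinylated H3K9 peptide, 20 µM SAM and 20 nM enzyme, which had been preincubated 15 min with compound.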
CCT chaperon mod: High-Throughput Screening for Modulators of Cytosolic Chaperonin Activity; activity change, % (no concentration beside the values), hits read low; purified chaperonin ATPase assay, HTRF ADP detection, 30 min; 0.3% of 360,000 active; in the data active = activity change below about -30%
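TRiC (40 or 20 nM final, by batch activity) in 30 mM Tris pH 7.4, 100 mM KCl, 5 mM MgCl2, 1 mM DTT was treated with compound at 76 uM single dose, then 10 uM ATP, 30 min at 37 °C. ADP was read by HTRF Transcreener.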
Starred values were filed as active, the others as inactive; ? = inconclusive; · = not tested or not shown; [ ] = dose if it differs, or a comment. Unless noted, calls follow the shape of the dose curve; as a rule, active = well fitted curve in the direction sought with a large enough effect; inconclusive = small, poorly fitted or top-dose-only effect, or another doubt; inactive = no such curve, though single readings can be large; an effect the other way counts as inactive or inconclusive. Unless noted, % is scaled to controls: 0 for no effect and ±100 for the full control effect.

SMILES	VDR inh	Sfp inh	Mm-Cpn inhibitor	PLK1 PBD inh	G9a block	CCT chaperon mod
CC(c1ccccc1)n1c(-c2ccncc2)n[nH]c1=S (stereo unspecified)	9%	3%	1%	-13%	2.5µM*	-3
O=C(O)c1cccc(NC(=S)N/N=C/c2ccccn2)c1	?	-14%	0%	-13%	50µM*	-2
O=C(Nc1ccc2oc(-c3ccncc3)nc2c1)c1ccc2c(c1)OCO2	-10%	-12%	?	-3%	?	-1
CS(=O)(=O)N1CCC2(CC1)CN(c1cccc(-c3ccccc3)c1)C2	-26%	3%	·	·	40%[12.7 µM]	·
CC(C)c1nn2c(=O)cc(COC(=O)c3ccc(NC(=O)C4CCCCC4)cc3)nc2s1	5%	·	·	·	18%[59 µM]	·
Cc1cccc(C2c3[nH]c4ccccc4c3CCN2C(=O)c2noc3c2CCCC3)n1 (stereo unspecified)	-7%	6%	-2%	2%	?	-1
CC(C)(C)NC(=O)C[C@H]1C[C@H](C(=O)N2CCCCC2)[C@@]2(C)c3[nH]c4cc(-c5ccco5)ccc4c3CCN2C1=O	?	·	-26%	24µM*	·	-7
Cc1ccc(-c2csc3nc[nH]c(=S)c23)cc1	-22%	4%	2%	-11%	7%[59 µM]	0
FC(F)(F)c1ccccc1-c1ccc2ncnc(NC3CC3)c2c1	?	15%	·	·	7%[0.501 µM]	·
COc1ccc(N2CCN(CC(O)COc3ccccc3C(C)(C)C)CC2)cc1 (stereo unspecified)	-3%	·	·	·	11µM*	·
NC1CCN(c2c(F)cc3c(=O)c(C(=O)O)cn(C4CC4)c3c2Cl)C1 (stereo unspecified)	-18%	18%	2%	-4%	71µM*	1
Cc1ccc(NC(=O)C2C3C=CC4(CN(Cc5cccnc5)C(=O)C24)O3)cc1F (stereo unspecified)	-20%	2%	0%	-7%	45µM*	0
O=C(Cc1ccccc1)NCc1n[nH]c(=S)n1-c1ccc(Br)cc1	?	9%	1%	11µM*	?	0
CC(=O)Nc1cccc(C(=O)Nc2cccc3ncccc23)c1	3%	12%	2%	-1%	45µM*	1
COc1ccc(S(=O)(=O)N(C(=O)C(C)C)c2ccc3oc(=O)sc3c2)cc1	79µM*	?	3%	-23%	7.9µM*	3
COc1ccc(NC(=O)CSc2nc(-c3cccc(C)c3)[nH]c2-c2ccccc2)cc1OC	14%	·	·	·	?	·
CC(=O)c1ccc(NC(=O)CSc2nc(=O)n(Cc3ccncc3)c3c2CCC3)cc1	3%	·	·	·	11%[59 µM]	·
O=C1N2CCCc3cccc(c32)C12Nc1ccccc1S2 (stereo unspecified)	6%	50µM*	-1%	24µM*	-9%[12.7 µM]	0
Cc1cc(C(=O)N/N=C/c2cc(N=Nc3ccccc3)ccc2O)n[nH]1	-5%	-14%	-1%	-5%	50µM*	1
COc1ccc(NC(=O)c2cc(S(=O)(=O)N3CCCC3)ccc2OC)cc1	-27%	11%	1%	17µM*	-7%	1
Cc1ccc(-n2nc(C(=O)N3CCN(c4cc(Cl)ccc4C)CC3)c(=O)n(C)c2=O)cc1	5%	·	·	·	-33%[59 µM]	·
COC1CCN(C(=O)c2ccc3oc(Cc4ccc(Cl)cc4)nc3c2)CC1	-9%	20%	3%	-17%	19%	-1
COCCc1nn2c(=O)cc(COC(=O)c3ccccc3C)nc2s1	7%	·	·	·	-2%[59 µM]	·
CC(C)OC(=O)[C@H]1O[C@H](CCCCOCc2ccccc2)[C@@H](C)[C@H]2O[C@H]21	3%	-14%	·	·	·	·
COc1cccc(CNC(=O)Cn2c(C)c3cnn(-c4ccccc4)c(=O)c3c2C)c1	4%	·	·	·	8%[59 µM]	·
SMILES	VDR inh	Sfp inh	Mm-Cpn inhibitor	PLK1 PBD inh	G9a block	CCT chaperon mod
CN(C)/C=N/C(=S)Nc1cc(Cl)cc(Cl)c1	-7%	-2%	2%	-12%	?	-2
CCN1CCN(c2nc3c(c(=O)n(C)c(=O)n3C)n2Cc2cccc3ccccc23)CC1	-8%	15%	1%	-13%	40µM*	0
CCOC(=O)N1CCN(CC(=O)Nc2cc(OCC)ccc2OCC)CC1	11%	-1%	1%	-6%	11µM*	2
CCS(=O)(=O)c1ncc(N(Cc2cccc(F)c2)Cc2ccco2)c(C(=O)Nc2ccccc2Cl)n1	-1%	·	·	·	-25%[59 µM]	·
COc1ccccc1OCCCCN1CCC(C)CC1	10%	-7%	-7%	5%	25µM*	-10
CS(=O)(=O)c1ccc(C(=O)Nc2ccccc2Cl)cc1	2%	10%	-1%	2%	-6%	0
CCS(=O)(=O)N1CC(=O)N(c2ccc(C)c(C)c2)C(C)(C(=O)NC2CCCCCC2)C1 (stereo unspecified)	8%	·	·	·	1%[59 µM]	·
Cc1c(C(=O)N2CCC(C(=O)Nc3ccc(F)c(Cl)c3)CC2)sc2nc[nH]c(=O)c12	11%	·	·	·	12%[59 µM]	·
CC(OC(=O)/C(C#N)=C/c1ccco1)C(=O)N(C)c1ccccc1 (stereo unspecified)	0%	·	0%	-1%	·	-1
NC(=O)c1nsc(C(=O)N(CC(=O)NC2CCCCC2)c2ccc(Cl)cc2)c1N	3%	12%	?	-2%	20%	0
CC1=C(C(=O)OCc2ccccc2)C(c2ccccc2-c2ccccc2)NC(=O)N1CCCCCC(=O)O (stereo unspecified)	-11%	-1%	1%	-27%	50µM*	-1
CCOC(=O)C1=C(C)N=c2s/c(=C/c3ccc(OCC(=O)O)cc3)c(=O)n2C1c1ccc(OC)cc1OC (stereo unspecified)	-14%	2%	0%	?	50µM*	0
NCCCC[C@@H]1NC(=O)[C@H](CCC(=O)O)NC(=O)c2cc([N+](=O)[O-])cc(I)c2SC[C@@H](C(=O)NCC(N)=O)NC1=O	-13%	5%	-1%	-7%	3.2µM*	-3
O=C(Nc1ccc(S(=O)(=O)NC2=NCCCCC2)cc1)c1cccc(S(=O)(=O)N2CCOCC2)c1	-8%	·	3%	0%	·	1
COc1ccccc1NS(=O)(=O)c1cccc(NC(=S)NCCN2CCOCC2)c1	8%	20%	0%	24µM*	-10%[59 µM]	0
COc1ccc(OC(C)C(=O)NCc2nc(-c3ccc(Cl)cc3)no2)cc1 (stereo unspecified)	11%	·	·	·	1%[59 µM]	·
CCOc1ccc(CN2CCC(Cc3ccccc3)CC2)cc1	-18%	1%	-4%	-1%	45µM*	-1
O=C(O)c1ccc(N/N=C/c2ccc(-c3ccc(Br)cc3)o2)cc1	0%	2%	-4%	?	-3%[59 µM]	-1
O=C1CNc2ccc(C(=O)N3CCN(c4ccccn4)CC3)cc2N1	-28%	12%	-4%	24µM*	26%[59 µM]	0
